Results on 13 compounds are retold here after PubChem BioAssay (NCATS).

The nature of assay [1]: Cell Viability - LYMP2-025 (AID 976).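 Also: plate controls were DMSO only for no effect and tetraoctylammonium bromide control for full effect.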 The gist of the method:
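In qHTS format, LYMP2-025 lymphoblastoid cells in complete culture medium received compound for 24 hr; ATP-based CellTiter-Glo signal gave viability, with AC50 derived by Hill equation.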

Assay [2] is described as follows: Cell Viability - LYMP2-002 (AID 977).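 Also: compound exposure lasted 24 h at 37 °C; plate controls were DMSO only for no effect and 92 µM tetraoctylammonium bromide for full effect.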 In outline:
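Human lymphoblastoid LYMP2-002 cells, 2500 per well, exposed to compounds for 24 h at 37 C in complete medium; viability read as intracellular ATP by CellTiter-Glo luminescence, AC50 from Hill fits.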

The nature of assay [3]: Cell Viability - LYMP2-010 (AID 981). Also: nearly all actives have a fitted effect of over 55% in size. Also: potency is read from the fitted curve at half-maximal effect. The gist of the method:
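Acute toxicity is scored as a concentration-dependent loss of cellular ATP in human lymphoblastoid cells after 24 hr compound exposure in complete medium. Tetraoctylammonium bromide is the positive control.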

Assay [4] in a line: Cell Viability - LYMP2-014 (AID 983).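 Also: plate controls were DMSO only for no effect and 92 µM tetraoctylammonium bromide for full effect; nearly all actives have a fitted effect of over 50% in size.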 In outline: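 Decrease in intracellular ATP after 24 hr treatment at 37 C, measured by luciferase luminescence, indicated cytotoxicity. Concentration-response data were fitted with the standard Hill equation to give AC50.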
Assay [5] deals with Alpha-galactosidase A (Homo sapiens) (UniProt P06280). The experiment in a line: Counterscreen for Glucocerebrosidase Inhibitors: qHTS Assay for Human alpha-Galactosidase at pH 4.5 (AID 992). Also: 0% is about no effect. In outline:
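Concentration-response curves (0.7 nM to 77 uM final) were modeled with the Hill equation to give AC50. Reactions: 2 nM enzyme, 80 uM fluorogenic alpha-galactoside, pH 4.5 citric acid buffer, 20 min, room temperature.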
(In general: Counterscreens check selectivity or assay interference.)

Assay [6] can be described thus: Cell Viability - LYMP1-002 - Assay at 24 hr (AID 993). Also: % is scaled to controls: 0 for no effect and ±100 for the full control effect. The gist of the method:
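qHTS, LYMP1-002 lymphoblastoid, 24 h cpd, 37 C, CellTiter-Glo ATP luminescence; AC50 via Hill eq.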

A short description of assay [7]: qHTS Assay for Lipid Storage Modulators (AID 1519; calls by dose curve; as to activity change, negative = inhibition: % is scaled to controls: 0 for no effect and ±100 for the full control effect). As to conditions: Drosophila S3 cells, BODIPY lipid droplet/cell ratio, laser cytometry, cells loaded with oleic acid. The gist of the method: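 Cells seeded at 5,000 per well were treated with compounds over a concentration series and loaded with oleic acid (400 uM, as added). Lipid droplet fluorescence (488 nm excitation, 500-530 nm channel) was read by laser-scanning cytometry and normalized to 20 uM Triacsin C.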
For orientation: Quantitative high-throughput screening tests each substance at several concentrations.

Assay [8] can be described thus: Cell Viability - LYMP2-023 (AID 975).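 Also: cellular ATP measured by luciferase luminescence as viability proxy; plate controls were DMSO only for no effect and 92 µM tetraoctylammonium bromide control for full effect; nearly all actives have a fitted effect of over 55% in size.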 The gist of the method:
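Concentration-dependent drop in intracellular ATP measures acute cytotoxicity in a human lymphoblastoid line treated for 24 hours in complete culture medium. AC50 values are taken from Hill-equation fits of qHTS data.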

The nature of assay [9]: Cell Viability - LYMP2-006 (AID 978). Also: % is scaled to controls: 0 for no effect and ±100 for the full control effect; nearly all actives have a fitted effect of over 60% in size. The gist of the method:
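Cells are seeded at 2500 per well and rested 5 hr at 37 C. Compounds are added across a concentration series for 24 hr at 37 C, after which ATP is quantified by luciferase luminescence.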

Assay [10] can be described thus: Cell Viability - LYMP2-007 (AID 979).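 Also: cells exposed to compound for 24 h before reading; 0% = DMSO only and the negative end = 92 µM tetraoctylammonium bromide; nearly all actives have a fitted effect of over 60% in size.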 The gist of the method:
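Acute toxicity is scored as a concentration-dependent fall in intracellular ATP in human lymphoblastoid cells treated 24 hr at 37 C, measured by luciferase luminescence; Hill-equation modelling yields AC50.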

Assay [11] is described as follows: Cell Viability - LYMP2-008 (AID 980). Also: % is scaled to controls: 0 for no effect and ±100 for the full control effect; nearly all actives have a fitted effect of over 60% in size. The gist of the method: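 Acute cytotoxicity is scored as concentration-dependent loss of cellular ATP in a human lymphoblastoid line after 24 hr treatment at 37 C. ATP is quantified by luciferase luminescence.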
A short description of assay [12]: Cell Viability - LYMP2-012 (AID 982).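 Also: cellular ATP by luciferase luminescence where a drop means cytotoxicity; cells exposed to compound for one day before reading; 0% = DMSO only and full loss = 92 µM tetraoctylammonium bromide; nearly all actives have a fitted effect of over 55% in size.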
The nature of assay [13]: Cell Viability - LYMP2-016 (AID 984). Also: % is scaled to controls: 0 for no effect and ±100 for the full control effect; nearly all actives have a fitted effect of over 55% in size. The gist of the method:
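Cells were seeded at 2500 per well and rested 5 hr before a 24 hr compound exposure at 37 C. Viability was then gauged as cellular ATP by luciferase luminescence, with AC50 values fitted to the Hill equation.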

The nature of assay [14]: Cell Viability - LYMP2-018 (AID 985).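 Also: plate controls were DMSO only for no effect and tetraoctylammonium bromide at 92 µM for full effect; nearly all actives have a fitted effect of over 50% in size.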 In outline:
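Acute cytotoxicity is scored as a concentration-dependent drop in intracellular ATP after 24 hr exposure of the lymphoblastoid line in complete culture medium, measured by luciferase luminescence. Potency is expressed as AC50 from Hill modelling.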

A short description of assay [15]: Cell Viability - LYMP2-020 (AID 986). The gist of the method:
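Acute cytotoxicity in a human lymphoblastoid line is scored as a concentration-dependent fall in cellular ATP after 24 hr at 37 C in complete medium. The positive control is tetraoctylammonium bromide, and potency is given as Hill-fit AC50.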

A short description of assay [16]: Cell Viability - LYMP2-022 (AID 987). In outline:
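Acute toxicity in a human lymphoblastoid line is scored as decreased intracellular ATP after 24 hr compound treatment at 37 C. ATP is measured by CellTiter-Glo luminescence; curves are fitted with the Hill equation to give AC50.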

Assay [17] in a line: Cell Viability - LYMP2-024 (AID 988).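 Also: plate controls were DMSO only for no effect and 92 µM tetraoctylammonium bromide for full effect; nearly all actives have a fitted effect of over 60% in size.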 The gist of the method:
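Acute toxicity is measured as concentration-dependent loss of intracellular ATP in a human lymphoblastoid line treated 24 hours at 37 C. Luciferase luminescence quantifies ATP; AC50 values come from standard Hill-equation modelling.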

Assay [18] can be described thus: Cell Viability - LYMP2-026 (AID 989). Also: % is scaled to controls: 0 for no effect and ±100 for the full control effect; nearly all actives have a fitted effect of over 50% in size. The gist of the method:
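Concentration-dependent loss of intracellular ATP in human lymphoblastoid cells after 24 hr at 37 C, quantified by luciferase luminescence. AC50 derived from standard Hill equation.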

Assay [19] in a line: Cell Viability - LYMP1-002 - Assay at 40 hr (AID 994). The gist of the method: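 Viability in the human lymphoblastoid line was measured as intracellular ATP via CellTiter-Glo after 40 hr compound exposure. Tetraoctylammonium bromide served as positive control.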
Setting [20] is: measured here: cell count channel max response.
[21] abbreviates: measured here: lipid channel max response.

“And” between values parts separate entries of the source, which are not always exact repeats. Equal entries are not always repeated. Records with an inconclusive call do not appear. The source made the active and inactive calls. Unless noted, calls follow the shape of the dose curve; as a rule, active = well fitted curve in the direction sought with a large enough effect; inconclusive = small, poorly fitted or top-dose-only effect, or another doubt; inactive = no such curve, though single readings can be large; an effect the other way counts as inactive or inconclusive.

Sequence of Alpha-galactosidase A (Homo sapiens) (P06280 whole entry, looked up): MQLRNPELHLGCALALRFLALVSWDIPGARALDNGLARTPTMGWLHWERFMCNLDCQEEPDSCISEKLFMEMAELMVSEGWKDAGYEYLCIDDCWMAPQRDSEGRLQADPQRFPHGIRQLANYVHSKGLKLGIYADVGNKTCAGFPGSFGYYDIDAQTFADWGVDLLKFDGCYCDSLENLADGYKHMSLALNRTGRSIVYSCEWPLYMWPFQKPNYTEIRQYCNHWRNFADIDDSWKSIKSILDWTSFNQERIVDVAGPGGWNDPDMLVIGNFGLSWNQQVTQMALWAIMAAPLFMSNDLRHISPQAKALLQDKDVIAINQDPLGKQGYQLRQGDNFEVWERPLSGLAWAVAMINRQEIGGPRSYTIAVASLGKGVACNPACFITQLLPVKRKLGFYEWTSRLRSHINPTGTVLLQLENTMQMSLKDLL

`Cn1cnc([N+](=O)[O-])c1Sc1ncnc2nc[nH]c12`: the compound was called inactive in assay [1], in assay [2], in assay [4], in assay [5] and in assay [6]. The Potency in [3] was 39.8 µM (active). Also, the activity change, negative = inhibition is -1.38% (inactive) in assay [7] (at 25.7 µM (top of the series)); 0.323% (inactive) and -0.298% (inactive) in assay [7] (at 57.5 µM (top of the series)). In addition, the max response in assay [7] (setting [20]) was 0.534% and 6.17% and -33.4%; in assay [7] (setting [21]) it was 0.0916% and 9.95% and -32.9%.

Consider `NC(=O)c1cnccn1`, for which the outcome in assay [8], in assay [1], in [2], in assay [9], in assay [10] and in assay [11] was inactive. The compound was called inactive in [12], in assay [4], in [13], in [14], in assay [15] and in [16]. The result in [17], in assay [18], in [5], in assay [6] and in assay [19] was inactive. Further, the Potency entry in assay [3] is “inactive”. The activity change, negative = inhibition in assay [7] (at 57.5 µM (top of the series)) is 8.38% (inactive). In addition, the results for the max response in [7] (setting [20]) and in [7] (setting [21]) were 10.7% and 23.4%, respectively.

As to `CC(C)(Sc1ccc(CCN(CCCCC2CCCCC2)C(=O)NC2CCCCC2)cc1)C(=O)O`, the outcome in assay [5] was inactive. Further, the activity change, negative = inhibition in [7] (at 57.5 µM (top of the series)) is -0.767% (inactive). Further, the max response in [7] (setting [20]) was found to be 16.5%; in assay [7] (setting [21]), 13.3%.

Take `O=C1CCc2cc(OCCCCc3nnnn3C3CCCCC3)ccc2N1`: in [5], the compound was called inactive. Also, the activity change, negative = inhibition in assay [7] (at 57.5 µM (top of the series)) is -9.74% (inactive). In addition, the max response in assay [7] (setting [20]) is -20.7%; in [7] (setting [21]) it was -27.2%.

Turning to `CCOC(=O)C1=C[C@@]2(CC)CCCN3CCc4c(n1c1ccccc41)[C@H]32`, the result in assay [5] was inactive. In assay [7] (at 25.7 µM (top of the series)), the activity change, negative = inhibition was -1.77% (inactive). Also, the max response is -14.2% in [7] (setting [20]) and -15.3% in assay [7] (setting [21]).

On to `Cc1cn[nH]c1`, for which the call in assay [5] was inactive.

With `CCOC(=O)N1CCC(=C2c3ccc(Cl)cc3CCc3cccnc32)CC1`, in [5], the result was inactive. Also, in assay [7] (at 57.5 µM (top of the series)), the activity change, negative = inhibition is 3.85% (inactive). Moreover, the max response in [7] (setting [20]) was determined as 1.57%; in [7] (setting [21]), 11.7%.

Take `Nc1nc2ccc(OC(F)(F)F)cc2s1`: the call in assay [5] was inactive. In addition, the values for the activity change, negative = inhibition in assay [7] (at 25.7 µM (top of the series)) and in [7] (at 57.5 µM (top of the series)) were -1.29% (inactive) and 1.85% (inactive), respectively. Moreover, the max response in assay [7] (setting [20]) was -7.42% and -26.5%; in assay [7] (setting [21]), -8.28% and -25.3%.

With `Nc1nc2c(ncn2COCCO)c(=O)[nH]1`, the outcome in [5] was inactive.

Consider `NNCCc1ccccc1`, for which the compound was called inactive in assay [5]. Besides, the activity change, negative = inhibition was 1.11% (inactive) in [7] (at 25.7 µM (top of the series)) and 11.9% (inactive) in assay [7] (at 57.5 µM (top of the series)). The max response was 3.17% and -11.1% in assay [7] (setting [20]); -2.33% and 4.58% in assay [7] (setting [21]).

As for `CC(C)NCC(O)COc1ccc(COCCOC(C)C)cc1` (stereo not given), the compound was called inactive in [5].

In the case of `Cc1[nH]c(=O)c(C#N)cc1-c1ccncc1`, the result in assay [5] was inactive. The activity change, negative = inhibition in assay [7] (at 25.7 µM (top of the series)) was 2.58% (inactive); in assay [7] (at 57.5 µM (top of the series)), -0.858% (inactive). Further, the max response in [7] (setting [20]) was -8.19% and -12.8%; in assay [7] (setting [21]) it was -4.74% and -14.2%.

As to `CN1CCN(CCCN2c3ccccc3Sc3ccc(C(F)(F)F)cc32)CC1`, the call in assay [5] was inactive. Besides, the activity change, negative = inhibition was -6.05% (inactive) in assay [7] (at 25.7 µM (top of the series)) and 7.35% (inactive) in [7] (at 57.5 µM (top of the series)). Further, the max response is -17.1% and 19.1% in assay [7] (setting [20]); -20.9% and 29.4% in assay [7] (setting [21]).
